# Test results: PubChem BioAssay (NCATS)
# “And” between values parts separate entries of the source, which are not always exact repeats. Equal values may be shown once. Records with an inconclusive call do not appear. More than one record can exist for a structure, and the calls need not agree. The source made the active and inactive calls. Calls follow the shape of the dose curve; as a rule, active = well fitted inhibition curve with a large enough effect; inconclusive = small, poorly fitted or top-dose-only effect; inactive = flat fitted curve, though single readings scatter.
# Test: P-glycoprotein substrates identified in KB-8-5-11 adenocarcinoma cell line, qHTS therapeutic library screen (AID 1346987); also: nearly all actives have a fitted effect of over 65% in size
# Details: KB-8-5-11 (P-gp overexpressing) viability, CellTiter-Glo, 72 h; series mostly up to 44.5 µM; activity change, negative = cytotoxicity: at the top concentration
# In short: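 In this qHTS, P-gp-rich KB-8-5-11 cells received library compounds across a concentration range. Viability was quantified by luminescence after 72 h at 37 degree C.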
# % is scaled to controls: 0 for no effect and ±100 for the full control effect; potency is read from the fitted curve at half-maximal effect.
Structure (SMILES),outcome,Potency,"activity change, negative = cytotoxicity"
CC1(C)CCC(CN2CCN(c3ccc(C(=O)NS(=O)(=O)c4ccc(NCC5CCOCC5)c([N+](=O)[O-])c4)c(Oc4cnc5[nH]ccc5c4)c3)CC2)=C(c2ccc(Cl)cc2)C1,inactive,,
COc1ccc(-c2oc3c(CC=C(C)C)c(OC4O[C@H](CO)[C@@H](O)[C@H](O)[C@@H]4O)cc(O)c3c(=O)c2OC2O[C@@H](C)[C@H](O)[C@@H](O)[C@@H]2O)cc1 (stereo partly specified),,23.5 µM (active),
O=C1c2ccccc2-[n+]2ccc3c([nH]c4ccccc43)c21,,3.32 µM (active),
CC(C)n1nc(-c2ccc3oc(N)nc3c2)c2c(N)ncnc21,,1.3 nM (active) and 32.6 nM (active),
O=C1NC(=O)C(=Cc2ccc(-c3ccc(F)cc3)o2)S1,,,4.76% (inactive)
O=C(NOCC(O)CO)c1cc(Br)c(F)c(F)c1Nc1ccc(I)cc1F (stereo unspecified),,,-21.3% (inactive)
COc1cc(O)c2c(c1)C(=O)c1cc(C)cc(O)c1C2=O,,,0.883% [at 17.3 µM] (inactive)
CON=C(C(=O)N[C@@H]1C(=O)N2C(C(=O)OCOC(=O)C(C)(C)C)=C(C=Cc3scnc3C)CS[C@H]12)c1csc(N)n1,,,1.76% (inactive)
NC(=O)c1cccc(-c2cc(Nc3ccc(OC(F)(F)F)cc3)ncn2)c1,,,-22.4% (inactive)
O=C1NC(=O)C(=Cc2ccc3nccnc3c2)S1,,,-6.84% [at 17.3 µM] (inactive)
Cc1[nH]c(C=C2C(=O)Nc3ccc(S(=O)(=O)Cc4c(Cl)cccc4Cl)cc32)c(C)c1C(=O)N1CCC[C@H]1CN1CCCC1,,,3.82% (inactive)
C[C@H](NC(=O)c1sccc1OCc1ccc(Cl)cc1)c1ccccc1,,14.8 µM (active),
CC(C)(Cc1ccc2ccccc2c1)NC[C@@H](O)COc1cccc(Cl)c1C#N,,,4.88% (inactive)
CC[C@]1(O)C[C@@H]2CN(CCc3c([nH]c4ccccc34)[C@@](C(=O)OC)(c3cc4c(cc3OC)N(C=O)[C@@H]3C45CCN4CC=C[C@](CC)([C@H]45)[C@@H](OC(C)=O)[C@]3(O)C(=O)OC)C2)C1 (stereo partly specified),,,-41.3% (inactive)
O=C(NC1CCOCC1)c1ccc(-c2cc(-c3cn[nH]c3-c3ccccn3)ccn2)cc1,,inactive,
CC(=O)OC1C(C)OC(Oc2c(-c3ccc(O)cc3)oc3cc(O)cc(O)c3c2=O)C(O)C1OC(C)=O (stereo unspecified),inactive,,
COc1ccc2cccc(CCNC(C)=O)c2c1,,,7.65% (inactive)
CC(C)C(C)C=CC(C)C1CCC2C3=CC=C4CC(O)CCC4(C)C3CCC21C (stereo unspecified),inactive,,

Structure (SMILES),outcome,Potency,"activity change, negative = cytotoxicity"
COc1ccc(C2Sc3ccccc3N(CCN(C)C)C(=O)C2OC(C)=O)cc1 (stereo unspecified),inactive,,
Oc1ccc(C2=Cc3ccc(O)cc3OC2)cc1,,9.35 µM (active) and 6.51 µM (active),
CN1[C@@H]2CCC[C@@H]1CC(NC(=O)c1nn(C)c3ccccc13)C2 (stereo partly specified),,,-10.4% (inactive)
CNC(=O)c1ccccc1Sc1ccc2c(C=Cc3ccccn3)n[nH]c2c1,,4.18 µM (active),
CC=CCC=CCCC(=O)[C@H]1O[C@@H]1C(N)=O,inactive,,
CCc1ccc(C=C2SC(=S)NC2=O)cc1,,,-25.7% (inactive)
COc1cc2nc(-c3ccc(N4CCN(C)CC4)cc3)nc(NCCN3CCOCC3)c2cc1OC,,7.31 µM (active),
CCc1ccc(OCc2ccccc2C(=O)Nc2ccc3nc(C)cc(N)c3c2)cc1,,7.43 µM (active),
COCCOc1nc(-c2ccc(Cl)c(Cl)c2)n(-c2ccc(NC(=O)CCl)cc2)n1,,inactive and 14.6 µM (active),
O=C(NCc1ccncc1)C12C[C@H]3C[C@@H](C1)CC(c1ccc(Cl)cc1)(C3)C2,,,-22.6% (inactive)
O=C1NC(=O)C(=Cc2ccc3c(c2)OC(F)(F)O3)S1,,,-15.6% (inactive)
C[C@]12CC[C@@H]3c4ccc(O)cc4C[C@@H](CCCCCCCCCS(=O)CCCC(F)(F)C(F)(F)F)[C@H]3[C@H]1CC[C@H]2O (stereo partly specified),,,-8.39% (inactive)
CN(C[C@@H]1COCCO1)S(=O)(=O)Nc1ccc2ccc3ncc(-c4cnn(C)c4)cc3c(=O)c2c1,,18.7 µM (active) and 18.4 µM (active),
O=C1C[C@@H](c2ccc(O)cc2)Oc2cc(O)cc(O)c21,,,-3.25% (inactive)
Cn1c(N2CCCCS2(=O)=O)nc(C(=O)NCc2ccc(F)cc2)c(O)c1=O,,inactive,
O=C(CCCCCCC(=O)Nc1ccccc1)NO,,4.61 µM (active) and 3.66 µM (active) and 6.62 µM (active),
CO[C@H]1C(=O)[C@]2(C)[C@@H](OC)C[C@H]3OC[C@@]3(OC(C)=O)[C@H]2[C@H](OC(=O)c2ccccc2)[C@]2(O)C[C@H](OC(=O)[C@H](O)[C@@H](NC(=O)OC(C)(C)C)c3ccccc3)C(C)=C1C2(C)C,,0.001 µM (active),
O=C(OCC#CCSc1nnc(-c2cccc3ccccc23)o1)c1cc2ccccc2s1,,,5.09% (inactive)
